Reference: PubChem BioAssay (EPA / NIEHS)
Calls of active or inactive are those of the source. Rule for the calls: active = hit-call score of the fitted dose curve at least 0.9, where 1 is the maximum; inactive = score below 0.9.

Each molecule was assayed on Tissue Factor, F3 (gene 2152) (assay: BSK_LPS_TissueFactor: BioMAP Diversity Plus: LPS Assay for Tissue Factor Biomarker Activity (AID 2283084)). Conditions: primary human HUVEC with PBMC; actives raise or lower the signal.
Procedure: BSK_LPS is a cell-based, multiplexed-readout assay that uses umbilical vein endothelium and peripheral blood mononuclear cells, a human vascular primary cell co-culture, with measurements taken at 24 hours after chemical dosing in a 96-well plate.BSK_LPS_TissueFactor is an assay component measured in the BSK_LPS assay. It measures CD142 Tissue Factor antibody related to regulation of gene expression using ELISA technology.Data from the assay component BSK_LPS_TissueFactor was analyzed into 1 assay endpoint. This assay endpoint, BSK_LPS_TissueFactor, was analyzed with bidirectional fitting relative to DMSO as the negative control and baseline of activity. Using a type of binding reporter, gain or loss-of-signal activity can be used to understand changes in the signaling as they relate to the gene F3. Furthermore, this assay endpoint can be referred to as a primary readout, because this assay has produced multiple assay endpoints where this one serves a signaling function. To generalize the intended target to other relatable targets, this assay endpoint is annotated to the cytokine intended target family, where the subfamily is coagulation factor.
The levels of cell surface (or secreted, indicated by the prefix "s") biomarker endpoints were measured by ELISA. Overt cytotoxicity to cells in confluent adherent cultures (all systems other than the BT system) was assessed by measuring total protein levels using sulforhodamine B (SRB) staining in parallel cultures at the time of biomarker measurements, indicated as SRB endpoints. For proliferation assays for adherent cell types, individual cell types are cultured at sub-confluence and relative cell numbers quantified by SRB staining at time points optimized for each system (48 h: 3C and CASM3C systems; 72 h: BT and HDF3CGF systems; 96 h: SAg system). SRB was performed by staining cells with 0.1% SRB after fixation with 10% TCA and reading wells at 560 nm.Viability and proliferation of PBMC (T cells) was quantified by Alamar Blue reduction for the SAg and BT systems. For PBMC viability (referred to as PBMC Cytotoxicity within the assay endpoint names), cells were plated (75,000/well in a 96-well plate) and then chemical samples added for 1 h before addition of activators, SEB and TSST-1 (20 ng/mL final concentration each). Cells were incubated for 90 h. Then, Alamar Blue (20 uL/well) (Invitrogen, Cat DAL1100) was added for 6 h, and the plates were read with a fluorescence microplate reader at 546/580 nm (excitation/emission). For PBMC proliferation, cells were plated and activated as above but incubated for only 16 h prior to addition of Alamar Blue. Plates were read after 6 h.

outcome, inactive:
Clc1cc(Cl)c2c(c1)N=C1CCCCCN1C2
CC1(C)NC(=O)N(c2ccc([N+](=O)[O-])c(C(F)(F)F)c2)C1=O
CC1=CC(=O)/C(=C(/C)O)C(=O)O1
COCC(C)OCC(C)OCC(C)O (stereo not given)
Cc1cc2c(cc1C(F)(F)F)N(C(=O)Nc1ccc(Oc3cccnc3C)nc1)CC2
CN1C(=O)CC[C@H]1c1cccnc1
Cc1ccc(C(C)C)cc1
CCCCCCCC[Si](OCC)(OCC)OCC
CO[C@H]1/C=C/O[C@@]2(C)Oc3c(C)c(O)c4c(O)c(c(/C=N/N5CCN(C)CC5)c(O)c4c3C2=O)NC(=O)/C(C)=C\C=C\[C@H](C)[C@H](O)[C@@H](C)[C@@H](O)[C@@H](C)[C@H](OC(C)=O)[C@@H]1C
CCCCCCCCCCCO
O=C1c2ccccc2C(=O)N1CCc1noc(-c2ccc(CN3CCCCCC3)s2)n1
CCCCCc1ccc(N)cc1
Cc1ccc2oc(CN(Cc3ccccc3)C(=O)Nc3c(F)cc(F)cc3F)c(-c3ccc(Cl)cc3)c2c1
CC(C)(O)c1ccc(CNC(=O)c2cccnc2Oc2ccc3nonc3c2)cc1
Cc1ncc(CO)c(CO)c1O
CC[C@H](NC(=O)c1cc(F)ccc1NS(=O)(=O)c1cccc2cccnc12)c1ccccc1
CC(C)(C)c1csc(-c2cc3cc(OCc4ccccc4CC(=O)O)ccc3o2)n1
CCCOC(=O)c1cc(O)c(O)c(O)c1
O=C(O)c1ccccc1C(=O)OCc1ccccc1
O=C=NCCCCCCN=C=O
Oc1ccc2ccccc2c1
Cc1cn([C@H]2C[C@H](N=[N+]=[N-])[C@@H](CO)O2)c(=O)[nH]c1=O
c1ccc2ccccc2c1
C[C@]12CC[C@@H]3c4ccc(O)cc4CC[C@H]3[C@@H]1CCC2=O
CC(O)CC(C)(C)O (stereo not given)
CCCCOC(=O)c1ccc(O)cc1
O=C(O)Cn1c(=O)n(Cc2ccc(Br)cc2F)c(=O)c2ccc(Cl)cc21
C[C@]12CC[C@@H]3c4ccc(O)cc4CC[C@H]3[C@@H]1CC[C@H]2O

AC50, active:
O=c1[nH]sc2ccccc12 17.7 µM
Clc1ccccc1C(c1ccccc1)(c1ccccc1)n1ccnc1 31.9 µM
Cc1cc(F)ccc1-c1cc(N2CC[C@@H](O)[C@H]2CO)ncc1N(C)C(=O)C(C)(C)c1cc(C(F)(F)F)cc(C(F)(F)F)c1 12.9 µM
COc1ccc2cc(S(=O)(=O)N[C@H](CC(=O)N[C@H](Cc3ccc(CN4[C@H](C)CCC[C@@H]4C)cc3)C(=O)N(C)C(C)C)c3ccc4c(c3)OCO4)ccc2c1 33.9 µM
CN1C(=O)N(c2ccccc2Br)Cc2cnc(Nc3ccc4c(c3)OCC(CO)O4)nc21 (stereo not given) 3.52 µM
CC(C)(C)c1cc(/C=C2\SC(N)=NC2=O)cc(C(C)(C)C)c1O 25.1 µM
CN(C)c1ccc(C(=C2C=CC(=[N+](C)C)C=C2)c2ccc(N(C)C)cc2)cc1 0.662 µM
CC/C(=C(/CC)c1ccc(O)cc1)c1ccc(O)cc1 29.9 µM
CC(=O)N1CCN(c2ccc(OC[C@H]3CO[C@](Cn4ccnc4)(c4ccc(Cl)cc4Cl)O3)cc2)CC1 33 µM
CN(C[C@@H](CC[N+]12CCC(C3CCCCC3)(CC1)CC2)c1ccc(Cl)c(Cl)c1)C(=O)c1cc(C(F)(F)F)cc(C(F)(F)F)c1 25 µM
COc1cc(C(=O)NC2CCN(C)CC2)ccc1Nc1ncc2c(n1)N(C1CCCC1)CC(F)(F)C(=O)N2C 12.1 µM
CCOC(=O)O[C@H](C)OC(=O)c1ccc2c(c1)cc(C(=O)NC1CCN(C(C)C)CC1)n2Cc1cc(-c2ccc(Cl)s2)on1 10.9 µM
